Screens (PubChem)
This is a sample that favours compounds with a hit; in the whole collection about 1.2% have one here.
RGS16-Gao HTS: modulators of RGS16 binding to Galphao, primary screen, biochemical, human proteins, multiplexed bead flow cytometry | Regulator of G-protein signaling 16 (Homo sapiens) + Guanine nucleotide-binding protein … | bead-based flow cytometry RGS16-Galphao binding, fluorescence; actives lie on both sides | binding response (% of control), % at 10 µM | 0.38% of 220,000 active;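 note: Galphao activated by GDP with aluminum fluoride before binding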
Avidin bead fluor: green autofluorescence of compounds with avidin beads – biophysical, 488/530 nm, flow cytometry, artefact control, profiling panel; compound fluorescence 488/530 nm; active compounds read high; fluorescence (KMESF) at 10 µM; 0.38% of 220,000 active; AID 1775, 2009; in the data active = fluorescence above about 47
RGS8-Gao: RGS8-Galphao binding modulators, primary screen, biochemical, multiplexed bead flow cytometry | 0.34% of 220,000 active | actives lie on both sides | Guanine nucleotide-binding protein G(o) subunit alpha (Homo sapiens), P09471 | response (percent of control binding), % at 10 µM; in the data active = response below about 60% or above about 140%; inactive = in between;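 note: Galphao activated as the GDP aluminium fluoride complex binding bead-coupled RGS8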
Target sequence (P09471 whole entry, looked up): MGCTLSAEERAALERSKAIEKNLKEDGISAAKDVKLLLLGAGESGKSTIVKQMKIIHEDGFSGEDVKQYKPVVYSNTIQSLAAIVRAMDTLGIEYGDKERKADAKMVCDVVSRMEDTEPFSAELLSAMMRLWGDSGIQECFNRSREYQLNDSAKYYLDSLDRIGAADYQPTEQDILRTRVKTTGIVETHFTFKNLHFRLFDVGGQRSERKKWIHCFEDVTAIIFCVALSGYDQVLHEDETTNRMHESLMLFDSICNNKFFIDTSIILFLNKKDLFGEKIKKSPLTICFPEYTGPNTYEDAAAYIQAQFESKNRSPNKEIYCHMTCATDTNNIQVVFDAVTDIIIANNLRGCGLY
RGS4-Gao reg: modulators of RGS4 binding to Galphao, primary screen, biochemical, multiplexed bead flow cytometry. 0.33% of 220,000 active. actives lie on both sides. binding response (% of control), % at 10 µM. Guanine nucleotide-binding protein G(o) subunit alpha (Homo sapiens), P09471; in the data active = binding response below about 49% or above about 150%; inactive = in between;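 note: fluorescent Galphao activated with aluminum fluoride binding bead-coupled RGS4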
GSH bead fluor: compound fluorescence on glutathione beads, profiling panel, artefact control, biophysical, 488/530 nm, flow cytometry. 0.25% of 190,000 active. GSH beads flow cytometry, compound fluorescence 488/530 nm; active compounds read high. AID 1776, 2009. fluorescence (KMESF) at 10 µM; in the data active = fluorescence above about 89;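 note: glutathione beads carrying GST-tagged Bcl family fusion proteins plus one bare bead set; values are compound well signal with DMSO vehicle wells as background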
RGS7-Gao reg: RGS7-Galphao binding modulators, primary screen, biochemical, multiplexed bead flow cytometry; Guanine nucleotide-binding protein G(o) subunit alpha (Homo sapiens), P09471; actives lie on both sides; 0.35% of 220,000 active; AID 1439, 2008; binding response (% of control), % at 10 µM; in the data active = binding response below about 49% or above about 150%; inconclusive = no clear call, values can overlap the other calls; inactive = in between;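 note: fluorescent Galphao held in activated GDP-AlF4 state binding bead-coupled RGS7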
RGS4-Gao HTS: modulators of RGS–Galpha-o binding, primary screen, biochemical, multiplexed beads, flow cytometry, RGS4/7/8/16/19. RGS4–Galpha-o binding response, % at 10 µM. multiplexed bead flow cytometry. shares compounds with RGS16-Gao HTS. AID 1504, 2009. 99% of 1,600 active;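 note: fluorescently labeled Galpha-o bound to GDP with aluminium fluoride binding biotinylated RGS beads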
Target sequence (P09471 whole entry, looked up): as above
Target sequence (P49798 whole entry, looked up): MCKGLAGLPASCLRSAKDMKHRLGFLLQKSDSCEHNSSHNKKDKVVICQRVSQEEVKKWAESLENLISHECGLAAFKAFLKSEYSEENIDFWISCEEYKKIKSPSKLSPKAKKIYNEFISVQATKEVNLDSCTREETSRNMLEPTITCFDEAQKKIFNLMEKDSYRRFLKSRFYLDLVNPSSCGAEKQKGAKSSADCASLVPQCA
Biotin-avidin: disruption of biotin probe capture by avidin, counter-screen for RGS protein interaction modulators, biochemical, flow cytometry, bead-based | 1,700 tested, under 10 active | shares compounds with RGS16-Gao HTS | inhibition, % at 10 µM | streptavidin beads, fluorescein-biotin binding;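 active = inhibition above 50%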;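 note: median green fluorescence of gated singlet beads compared with DMSO control wells; 0% = DMSO wells and 100% = complete loss of bead fluorescence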
RGS8-Gao confirm: RGS8-Galphao binding modulators, confirmation, biochemical, multiplexed bead flow cytometry, single concentration; binding response (% of control), % at 10 µM; shares compounds with RGS16-Gao HTS; 3% of 1,700 active; bead-based flow cytometry RGS8-Galphao binding, fluorescence; actives lie on both sides; in the data active = binding response below about 72% or above about 130%; inactive = in between;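 note: Galphao activated as GDP AlF4 complex before binding bead RGS8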
RGS7-Gao confirm: RGS7-Galphao binding modulators, confirmation, biochemical, multiplexed bead flow cytometry, single concentration; shares compounds with RGS16-Gao HTS; bead-based flow cytometry RGS7-Galphao binding; actives lie on both sides; 7.8% of 1,700 active; AID 1837, 2009; response (percent of control binding), % at 10 µM; in the data active = response below about 75% or above about 130%; inactive = in between;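 note: fluorescent Galphao activated with GDP and aluminum fluoride binding bead-coupled RGS7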
RGS16-Gao single: modulators of RGS16-Galphao protein binding, confirmation, biochemical, single concentration, multiplexed bead flow cytometry | shares compounds with RGS16-Gao HTS | bead-based flow cytometry; actives lie on both sides | response (% of control binding), % at 10 µM | 4% of 1,700 active | AID 1838, 2009; in the data active = response below about 74% or above about 130%; inactive = in between;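 note: Galphao activated as the GDP aluminium fluoride complex binding bead-coupled RGS16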
RGS4-Gao confirm: modulators of RGS4-Galphao protein binding, confirmation, biochemical, single concentration, multiplexed bead flow cytometry. shares compounds with RGS16-Gao HTS. actives lie on both sides. binding response (% of control), % at 10 µM. 4% of 1,700 active. AID 1840, 2009; in the data active = binding response below about 74% or above about 130%; inactive = in between
RGS19-Gao conf: regulators of RGS19-Galphao binding, confirmation, biochemical, single point, multiplexed bead flow cytometry | shares compounds with RGS16-Gao HTS | 5% of 1,700 active | response (percent of control binding), % at 10 µM | bead-based flow cytometry RGS19-Galphao binding; actives lie on both sides | AID 1841, 2009; in the data active = response below about 50% or above about 160%; inactive = in between;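 note: 100% = no compound control and 0% = blank background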
An asterisk follows results filed as active; i = inactive; ? = inconclusive; . = no result given; [ ] = remark or other dose. Unless noted, the rule behind the calls is not given here.

SMILES	RGS16-Gao HTS	Avidin bead fluor	RGS8-Gao	RGS4-Gao reg	GSH bead fluor	RGS7-Gao reg	Biotin-avidin	RGS8-Gao confirm	RGS7-Gao confirm	RGS16-Gao single	RGS4-Gao confirm	RGS19-Gao conf	others
CCOC(=O)Cc1csc(NC(=O)CSc2nnc(-c3ccc(F)cc3)o2)n1	-13*	3	72	61	12	57	-1	95	68*	84	80	54	RGS4-Gao HTS=61*
O=C1CCC(C(=O)Nc2cccc(S(=O)(=O)N3CCOCC3)c2)N1 (centres undefined)	175	17	122	113	8	116	.	.	.	.	.	.
O=C1CCCC(O)=C1C1C2=C(CCCC2=O)OC2=C1C(=O)CCC2	122	12	107	106	15	104	.	.	.	.	.	.
c1ccc(Cn2cnc3ccccc32)cc1	26	8	35*	33*	13	34*	-1	109	116	113	115	112
CC(=O)NC(Cc1c[nH]c2ccccc12)C(=O)OCC(=O)Nc1cc(C)on1 (centres undefined)	29	227*	21*	72	15	112	0	106	105	111	108	111	RGS4-Gao HTS=72*
COc1cc(N(C(=O)Cc2cccs2)C(C(=O)NC2CCCCC2)c2cccc(OC)c2OC)ccc1-n1cnnn1 (centres undefined)	24*	6	82	92	10	88	0	101	105	100	101	98	RGS4-Gao HTS=92*
Cc1sc2ncn(CC(=O)NCCCC(=O)N3CCN(c4ccccn4)CC3)c(=O)c2c1C	99	10	98	96	14	100	.	.	.	.	.	.
CC(=O)c1cccc(NC(=O)C2C3C=CC(C3=C(c3ccccc3)c3ccccc3)C2C(=O)O)c1 (centres undefined)	97	10	99	99	16	?	.	.	.	.	.	.
CCOc1ccc(C(=O)Nc2cccc3ncccc23)cc1Br	98	9	100	101	19	?	.	.	.	.	.	.
CCCS(=O)(=O)N1CCN(C(=O)c2cccnc2)CC1	73	6	68	57	14	48*	.	.	.	.	.	.	RGS4-Gao HTS=57*
Cc1ccc2c(C(=O)CN3CCN(c4ccccc4)CC3)c(C)[nH]c2c1	99	5	99	97	24	99	.	.	.	.	.	.
COc1ccc(-n2c(SCC(=O)Nc3cc(C)on3)nc3c(c2=O)SCC3)cc1	355	5	166*[activator]	122	26	117	0	99	92	97	99	100	RGS4-Gao HTS=122*
OCCSc1nc(-c2ccccc2)nc2c1CCC2	15*	8	80	96	9	89	0	100	95	100	100	109	RGS4-Gao HTS=96*
CS(=O)(=O)c1nc(S(=O)(=O)c2ccc(Cl)cc2)c(NCc2ccccn2)s1	104	7	102	100	17	101	.	.	.	.	.	.
COc1cc(NC(=O)CSc2nnc3c(C)cc4c(C)ccc(C)c4n23)c(C(=O)O)cc1OC	103	12	102	103	14	100	.	.	.	.	.	.
Oc1ccc(N2CCN(c3nnnn3-c3ccccc3)CC2)cc1	99	16	98	103	7	?	.	.	.	.	.	.
CCOc1cccc(C(=O)Nc2cccc(-c3nnc(-c4ccccc4)o3)c2)c1	93	8	95	93	20	89	.	.	.	.	.	.
CC(c1ccon1)N(C)Cc1cn(Cc2ccccc2)nc1-c1ccc2c(c1)OCO2 (centres undefined)	107	1	104	99	14	104	.	.	.	.	.	.
O=C(N/N=C\c1ccc(Cl)s1)c1ccc(Cn2cccn2)o1	99	2	100	96	7	98	.	.	.	.	.	.
O=C(Nc1cccc(NC(=O)C2C3CC4OC(=O)C2C4C3)c1)c1ccccc1 (centres undefined)	102	11	100	95	21	94	.	.	.	.	.	.
Cc1nc2ncnn2c(N2CCN(C(c3ccccc3)c3ccccc3)CC2)c1C	100	24	104	102	17	100	.	.	.	.	.	.
Cc1cc(C)n(CC(=O)n2c3c(c4ccccc42)CCCC3)n1	.	.	.	.	44	.	2	102	102	103	103	83
CN(C)/C=N/c1c(C#N)cnn1-c1ccc(C(F)(F)F)cn1	-122*	9	70	61	23	70	4	105	83	102	90	64	RGS4-Gao HTS=61*
CCOC(=O)Cc1csc(NC(=O)c2cc3c(s2)CCCC3)n1	101	10	101	105	15	112	.	.	.	.	.	.
COCCN1Cc2cccc(C(=O)NCc3ccc4c(c3)OCO4)c2C1=O	20*	6	70	89	22	92	1	106	99	109	103	106	RGS4-Gao HTS=89*
Cc1ccc(N2C(SCC(=O)O)=NC(=Nc3cccc(C)c3)C23CCCC3)cc1	90	9	96	93	14	91	.	.	.	.	.	.
CCN(CC)S(=O)(=O)c1ccc(NC2CCCc3ccccc32)nc1 (centres undefined)	101	35	102	101	25	100	.	.	.	.	.	.
COc1cccc(NC(=O)Nc2cc(C)ccc2OC)c1	22*	2	34*	36*	15	26*	2	98	95	97	100	103
